Where “and” joins values, the source holds several entries; their conditions need not be identical. Equal values may be shown once. In all, about 5,500 compounds went through this assay and about 2,000 (36%) were called active. Another 18% or so got no clear call; they are omitted. No stated cut-off is given here; in the data, active means normalized growth mostly below about 0.91 (no sharp cut-off); inconclusive means no clear call, values can overlap the other calls; inactive means mostly above about 0.92. The list shows a part of the results.
Assay: chemical genetic growth profiling, strain panel (AID 1159580);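 further: tested at 20 µM; growth read once vehicle control cultures reached saturation at 30 °C; 1 = growth at the plate median or of vehicle wells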
Details: S. cerevisiae deletion strains, growth OD

CC(C)=CCc1c2c(c3occ(-c4ccc(O)cc4)c(=O)c3c1O)C=CC(C)(C)O2
normalized growth (locus YAL013W, strain DEP1, stronger effect = lower value): 0.718 (active)
normalized growth (locus YAL021C, strain ccr4, stronger effect = lower value): 0.962 (inactive)
normalized growth (locus YAL026C, strain drs2, stronger effect = lower value): 0.911 (inactive)
normalized growth (locus YAL030W, strain snc1, stronger effect = lower value): 0.876 (active)
normalized growth (locus YBL061C, strain skt5, stronger effect = lower value): 0.739 (active)
normalized growth (locus YBR009C, strain hhf1, stronger effect = lower value): 0.882 (active)
normalized growth (locus YBR021W, strain FUR4, stronger effect = lower value): 0.913 (inactive)
normalized growth (locus YBR023C, strain chs3, stronger effect = lower value): 0.747 (active)
normalized growth (locus YBR171W, strain sec66, stronger effect = lower value): 1.01 (inactive)
normalized growth (locus YBR229C, strain ROT2, stronger effect = lower value): 0.929 (inactive)
normalized growth (locus YBR231C, strain swc5, stronger effect = lower value): 0.751 (active)
normalized growth (locus YBR279W, strain paf1, stronger effect = lower value): 0.796 (active)
normalized growth (locus YCL011C, strain gbp2, stronger effect = lower value): 0.881 (active)
normalized growth (locus YCL016C, strain dcc1, stronger effect = lower value): 0.869 (active)
normalized growth (locus YCL029C, strain bik1, stronger effect = lower value): 0.926 (inactive)
normalized growth (locus YCL061C, strain MRC1, stronger effect = lower value): 0.947 (inactive)
normalized growth (locus YCL069W, strain vba3, stronger effect = lower value): 0.987 (inactive)
normalized growth (locus YCR088W, strain abp1, stronger effect = lower value): 1.01 (inactive)
normalized growth (locus YDL005C, strain med2, stronger effect = lower value): 0.995 (inactive)
normalized growth (locus YDL035C, strain GPR1, stronger effect = lower value): 0.72 (active)
normalized growth (locus YDL040C, strain nat1, stronger effect = lower value): 0.991 (inactive)
normalized growth (locus YDL074C, strain BRE1, stronger effect = lower value): 0.727 (active)
normalized growth (locus YDL101C, strain DUN1, stronger effect = lower value): 0.903 (inactive)
normalized growth (locus YDL134C, strain PPH21, stronger effect = lower value): 0.736 (active)
normalized growth (locus YDL185W, strain tfp1, stronger effect = lower value): 0.995 (inactive)
normalized growth (locus YDL192W, strain arf1, stronger effect = lower value): 0.859 (active)
normalized growth (locus YDR001C, strain nth1, stronger effect = lower value): 1.01 (inactive)
normalized growth (locus YDR069C, strain doa4, stronger effect = lower value): 0.711 (active)
normalized growth (locus YDR101C, strain arx1, stronger effect = lower value): 0.953 (inactive)
normalized growth (locus YDR137W, strain rgp1, stronger effect = lower value): 1.01 (inactive)
normalized growth (locus YDR159W, strain sac3, stronger effect = lower value): 1.07 (inactive)
normalized growth (locus YDR162C, strain NBP2, stronger effect = lower value): 0.664 (active)
normalized growth (locus YDR195W, strain ref2): 1.14 (inactive)
normalized growth (locus YDR297W, strain sur2, stronger effect = lower value): 0.828 (active)
normalized growth (locus YDR318W, strain mcm21, stronger effect = lower value): 0.911 (active)
normalized growth (locus YDR334W, strain swr1, stronger effect = lower value): 0.92 (inactive)
normalized growth (locus YDR335W, strain msn5, stronger effect = lower value): 0.981 (inactive)
normalized growth (locus YDR388W, stronger effect = lower value): 0.917 (active)
normalized growth (locus YDR392W, strain spt3, stronger effect = lower value): 0.78 (inactive)
normalized growth (locus YDR502C, strain sam2, stronger effect = lower value): 0.938 (inactive)
normalized growth (locus YEL003W, strain gim4, stronger effect = lower value): 0.94 (inactive)
normalized growth (locus YEL037C, strain rad23, stronger effect = lower value): 0.958 (inactive)
normalized growth (locus YEL061C, strain CIN8 (second series), stronger effect = lower value): 1.01 (inactive)
normalized growth (locus YEL061C, strain CIN8, stronger effect = lower value): 0.869 (active)
normalized growth (locus YER015W, strain faa2, stronger effect = lower value): 0.653 (active)
normalized growth (locus YER016W, strain bim1, stronger effect = lower value): 0.963 (inactive)
normalized growth (locus YER110C, stronger effect = lower value): 0.989 (inactive)
normalized growth (locus YER111C, strain swi4, stronger effect = lower value): 0.969 (inactive)
normalized growth (locus YER155C, strain BEM2 (second series), stronger effect = lower value): 0.956 (inactive)
normalized growth (locus YER155C, strain BEM2, stronger effect = lower value): 0.98 (inactive)
normalized growth (locus YER167W, strain BCK2, stronger effect = lower value): 0.896 (active)
normalized growth (locus YFR010W, strain ubp6, stronger effect = lower value): 0.895 (active)
normalized growth (locus YGL078C, strain dbp3, stronger effect = lower value): 1 (inactive)
normalized growth (locus YGL086W, strain mad1, stronger effect = lower value): 0.861 (active)
normalized growth (locus YGL167C, strain pmr1, stronger effect = lower value): 0.976 (inactive)
normalized growth (locus YGL173C, strain kem1, stronger effect = lower value): 0.666 (active)
normalized growth (locus YGL227W, strain vid30, stronger effect = lower value): 1.01 (inactive)
normalized growth (locus YGL240W, strain doc1, stronger effect = lower value): 1.02 (inactive)
normalized growth (locus YGL248W, strain PDE1, stronger effect = lower value): 0.705 (active)
normalized growth (locus YGL253W, strain hxk2, stronger effect = lower value): 0.87 (active)
normalized growth (locus YGR135W, strain pre9, stronger effect = lower value): 0.955 (inactive)
normalized growth (locus YGR252W, strain gcn5, stronger effect = lower value): 1.03 (inactive)
normalized growth (locus YHR013C, strain ard1, stronger effect = lower value): 0.755 (active)
normalized growth (locus YHR027C, strain rpn1, stronger effect = lower value): 0.614 (active)
normalized growth (locus YHR030C, strain SLT2, stronger effect = lower value): 0.886 (active) and 0.97 (inactive)
normalized growth (locus YHR079C, strain IRE1 (second series), stronger effect = lower value): 1 (inactive)
normalized growth (locus YHR079C, strain IRE1, stronger effect = lower value): 0.992 (inactive)
normalized growth (locus YHR094C, strain hxt1, stronger effect = lower value): 1.01 (inactive)
normalized growth (locus YHR129C, strain ARP1, stronger effect = lower value): 0.769 (active)
normalized growth (locus YHR142W, strain chs7, stronger effect = lower value): 0.838 (active)
normalized growth (locus YHR200W, strain rpn10, stronger effect = lower value): 0.893 (active)
normalized growth (locus YIL066C, strain RNR3, stronger effect = lower value): 0.663 (active)
normalized growth (locus YIL073C, strain SPO22, stronger effect = lower value): 0.537 (active)
normalized growth (locus YIL125W, strain kgd1, stronger effect = lower value): 0.982 (inactive)
normalized growth (locus YIR030C, strain dcg1, stronger effect = lower value): 0.995 (inactive)
normalized growth (locus YJL092W, strain hpr5, stronger effect = lower value): 0.977 (inactive)
normalized growth (locus YJL095W, strain BCK1 (second series), stronger effect = lower value): 0.834 (active)
normalized growth (locus YJL095W, strain BCK1, stronger effect = lower value): 0.719 (active) and 0.977 (inactive)
normalized growth (locus YJL115W, strain asf1, stronger effect = lower value): 1.01 (inactive)
normalized growth (locus YJL129C, strain trk1, stronger effect = lower value): 1.02 (inactive)
normalized growth (locus YJL134W, strain LCB3, stronger effect = lower value): 0.944 (inactive)
normalized growth (locus YJL154C, strain vps35, stronger effect = lower value): 1.01 (inactive)
normalized growth (locus YJL164C, strain tpk1, stronger effect = lower value): 0.77 (active)
normalized growth (locus YJL166W, strain qcr8, stronger effect = lower value): 0.811 (active)
normalized growth (locus YJL168C, strain set2, stronger effect = lower value): 0.996 (inactive)
normalized growth (locus YJL187C, strain SWE1 (second series), stronger effect = lower value): 0.77 (active)
normalized growth (locus YJL187C, strain SWE1, stronger effect = lower value): 0.803 (active)

Reference: PubChem BioAssay AID1159580 (chemical genetic matrix, 2015)
